From PubChem BioAssay (Tox21)
Records with an inconclusive call do not appear. A call without a number means that no potency is given here. Activity calls are given as the source filed them. Calls follow the shape of the dose curve; as a rule, active = well fitted curve in the direction sought with a large enough effect in the repeat runs; inconclusive = weak or mixed curves; inactive = no such curve, though single readings can be large; an effect the other way counts as inactive or inconclusive.

How the values were obtained:
[1] = biological target: Cytochrome P450 2C19 (Homo sapiens) (UniProt P33261); assay: Cytochrome P450 Family 2 Subfamily C Member 19 (CYP2C19) small molecule antagonists: luciferase reporter qHTS assay (AID 1671197); also: nearly all actives have a fitted effect of over 65% in size
Sequence of Cytochrome P450 2C19 (Homo sapiens) (P33261 whole entry, looked up): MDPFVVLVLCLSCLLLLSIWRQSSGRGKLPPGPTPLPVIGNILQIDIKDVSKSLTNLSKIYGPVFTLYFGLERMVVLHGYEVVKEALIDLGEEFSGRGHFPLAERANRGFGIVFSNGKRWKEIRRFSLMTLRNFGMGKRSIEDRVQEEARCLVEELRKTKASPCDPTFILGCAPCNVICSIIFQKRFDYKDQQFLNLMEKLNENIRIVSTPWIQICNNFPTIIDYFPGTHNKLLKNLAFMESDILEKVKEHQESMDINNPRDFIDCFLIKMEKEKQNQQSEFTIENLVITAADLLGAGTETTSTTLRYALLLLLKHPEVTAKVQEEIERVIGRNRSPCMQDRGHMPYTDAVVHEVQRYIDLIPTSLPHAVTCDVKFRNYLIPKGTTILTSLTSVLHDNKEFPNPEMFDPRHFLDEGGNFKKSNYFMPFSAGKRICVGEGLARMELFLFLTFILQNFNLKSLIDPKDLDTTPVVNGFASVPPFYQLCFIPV
Procedure, shortened: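 Quantitative high-throughput screen of the Tox21 library using CYP2C19 with proluciferin substrate. Reaction: NADPH regeneration, 37C, 1 h, after 10 min compound preincubation at room temperature. Readout: luminescence.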

[2] = biological target: Cytochrome P450 2C9 (Homo sapiens) (UniProt P11712); assay: Cytochrome P450 Family 2 Subfamily C Member 9 (CYP2C9) small molecule antagonists: luciferase reporter qHTS assay (AID 1671198); also: nearly all actives have a fitted effect of over 50% in size
Sequence of Cytochrome P450 2C9 (Homo sapiens) (P11712 whole entry, looked up): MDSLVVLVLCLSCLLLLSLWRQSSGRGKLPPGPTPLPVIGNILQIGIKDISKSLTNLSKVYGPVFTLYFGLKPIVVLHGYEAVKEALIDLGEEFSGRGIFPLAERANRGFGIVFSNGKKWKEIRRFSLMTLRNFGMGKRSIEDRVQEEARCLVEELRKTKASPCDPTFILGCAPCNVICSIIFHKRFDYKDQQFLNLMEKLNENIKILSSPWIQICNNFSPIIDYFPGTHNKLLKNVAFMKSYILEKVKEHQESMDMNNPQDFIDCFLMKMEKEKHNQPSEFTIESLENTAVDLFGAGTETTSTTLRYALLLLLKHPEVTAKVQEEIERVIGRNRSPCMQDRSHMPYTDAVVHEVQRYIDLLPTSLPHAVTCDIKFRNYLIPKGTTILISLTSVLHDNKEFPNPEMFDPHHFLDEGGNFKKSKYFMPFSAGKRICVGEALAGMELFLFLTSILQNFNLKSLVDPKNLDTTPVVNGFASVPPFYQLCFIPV
Procedure, shortened: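 CYP2C9 activity was measured with a P450-Glo proluciferin substrate. Enzyme–substrate mix was held with compound for 10 min at room temperature, then NADPH regeneration solution was added for 1 h at 37C. Luciferin product was read as luminescence.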

[3] = biological target: Cytochrome P450 1A2 (Homo sapiens) (UniProt P05177); assay: Cytochrome P450 Family 1 Subfamily A Member 2 (CYP1A2) small molecule antagonists: luciferase reporter qHTS assay (AID 1671199); also: nearly all actives have a fitted effect of over 50% in size
Sequence of Cytochrome P450 1A2 (Homo sapiens) (P05177 whole entry, looked up): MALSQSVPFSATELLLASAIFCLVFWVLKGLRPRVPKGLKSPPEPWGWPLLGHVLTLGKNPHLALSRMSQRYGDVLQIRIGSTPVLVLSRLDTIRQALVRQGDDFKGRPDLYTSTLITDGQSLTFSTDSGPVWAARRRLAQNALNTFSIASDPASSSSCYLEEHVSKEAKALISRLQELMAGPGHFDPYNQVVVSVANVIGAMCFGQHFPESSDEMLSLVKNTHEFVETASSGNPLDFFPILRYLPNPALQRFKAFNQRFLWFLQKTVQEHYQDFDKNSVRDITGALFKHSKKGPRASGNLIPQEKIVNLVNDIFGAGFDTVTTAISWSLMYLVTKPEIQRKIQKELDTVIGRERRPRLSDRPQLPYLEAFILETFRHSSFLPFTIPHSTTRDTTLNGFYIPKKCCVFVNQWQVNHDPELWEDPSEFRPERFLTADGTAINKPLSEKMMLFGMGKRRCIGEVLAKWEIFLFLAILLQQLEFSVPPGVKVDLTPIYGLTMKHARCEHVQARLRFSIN
Procedure, shortened: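 P450-Glo CYP1A2 enzyme–proluciferin substrate mix with compound 10 min at room temperature, then NADPH regeneration 1 h at room temperature. Luciferin detection reagent added, luminescence read after 20 min; furafylline positive control.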

[4] = biological target: Voltage-gated inwardly rectifying potassium channel KCNH2 (Homo sapiens) (UniProt Q12809); assay: Human Ether-a-go-go-Related Gene (hERG) channel small molecule antagonists: fluorescence cell-based qHTS assay (AID 1671200); also: nearly all actives have a fitted effect of over 50% in size
Sequence of Voltage-gated inwardly rectifying potassium channel KCNH2 (Homo sapiens) (Q12809 whole entry, looked up): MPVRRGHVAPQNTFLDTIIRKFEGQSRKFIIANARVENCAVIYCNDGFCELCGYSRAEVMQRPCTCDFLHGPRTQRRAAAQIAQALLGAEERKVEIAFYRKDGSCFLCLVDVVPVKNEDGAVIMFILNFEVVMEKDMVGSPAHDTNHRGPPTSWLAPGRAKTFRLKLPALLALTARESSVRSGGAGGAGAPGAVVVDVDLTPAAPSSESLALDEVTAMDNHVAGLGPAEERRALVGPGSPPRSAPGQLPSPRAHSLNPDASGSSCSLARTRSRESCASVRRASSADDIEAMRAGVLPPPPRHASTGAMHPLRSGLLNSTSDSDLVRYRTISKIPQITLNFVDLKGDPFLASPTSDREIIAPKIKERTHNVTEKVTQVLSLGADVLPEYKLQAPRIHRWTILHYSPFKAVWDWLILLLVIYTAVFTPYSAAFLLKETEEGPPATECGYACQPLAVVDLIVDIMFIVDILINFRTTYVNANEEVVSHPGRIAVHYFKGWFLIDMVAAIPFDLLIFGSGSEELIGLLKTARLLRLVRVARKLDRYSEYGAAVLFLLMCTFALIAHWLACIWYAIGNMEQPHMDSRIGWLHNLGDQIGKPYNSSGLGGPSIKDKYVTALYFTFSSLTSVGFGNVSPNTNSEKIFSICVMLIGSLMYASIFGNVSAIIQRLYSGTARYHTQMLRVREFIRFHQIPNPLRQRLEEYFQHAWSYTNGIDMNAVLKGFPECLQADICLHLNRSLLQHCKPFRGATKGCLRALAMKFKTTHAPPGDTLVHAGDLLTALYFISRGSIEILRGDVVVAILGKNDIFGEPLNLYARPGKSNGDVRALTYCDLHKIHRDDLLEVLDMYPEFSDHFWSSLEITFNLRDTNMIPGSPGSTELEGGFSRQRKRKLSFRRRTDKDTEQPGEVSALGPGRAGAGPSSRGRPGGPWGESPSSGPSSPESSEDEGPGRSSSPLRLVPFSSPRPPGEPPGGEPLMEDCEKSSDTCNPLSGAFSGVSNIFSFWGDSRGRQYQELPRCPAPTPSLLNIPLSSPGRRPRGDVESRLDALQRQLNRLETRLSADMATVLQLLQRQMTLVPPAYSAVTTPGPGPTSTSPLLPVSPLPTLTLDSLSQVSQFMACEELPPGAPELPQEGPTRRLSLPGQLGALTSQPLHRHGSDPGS
Procedure, shortened: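 Fluorescence at 540 nm emission (480 nm excitation) was recorded kinetically for 2 min at 1-second intervals once the thallium-containing stimulus reached cells previously loaded with FluxOR II dye.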

[5] = biological target: Cytochrome P450 3A4 (Homo sapiens) (UniProt P08684); assay: Cytochrome P450 Family 3 Subfamily A Member 4 (CYP3A4) small molecule antagonists: luciferase reporter qHTS assay (AID 1671201); also: nearly all actives have a fitted effect of over 50% in size
Sequence of Cytochrome P450 3A4 (Homo sapiens) (P08684 whole entry, looked up): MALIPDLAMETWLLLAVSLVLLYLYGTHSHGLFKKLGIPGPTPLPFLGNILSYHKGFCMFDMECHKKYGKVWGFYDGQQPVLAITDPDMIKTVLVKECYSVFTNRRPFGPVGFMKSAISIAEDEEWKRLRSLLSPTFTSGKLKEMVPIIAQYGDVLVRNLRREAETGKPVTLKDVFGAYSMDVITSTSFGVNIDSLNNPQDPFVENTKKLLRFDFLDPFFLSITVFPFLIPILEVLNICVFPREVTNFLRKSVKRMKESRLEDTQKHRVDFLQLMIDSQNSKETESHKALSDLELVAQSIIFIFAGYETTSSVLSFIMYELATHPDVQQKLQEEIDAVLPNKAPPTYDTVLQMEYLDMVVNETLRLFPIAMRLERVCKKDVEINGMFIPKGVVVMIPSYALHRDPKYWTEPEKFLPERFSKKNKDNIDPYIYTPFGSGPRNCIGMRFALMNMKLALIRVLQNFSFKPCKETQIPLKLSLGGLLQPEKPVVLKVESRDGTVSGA
Procedure, shortened: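 qHTS, 1536-well. CYP3A4 + proluciferin substrate, cpd 10 min RT → NADPH regen 1 h RT → detection reagent 20 min → luminescence (RLU). Ketoconazole positive control.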
Potency is read from the fitted curve at half-maximal effect.

| SMILES | Potency [1] | Potency [2] | Potency [3] | Potency [4] | Potency [5] |
| --- | --- | --- | --- | --- | --- |
| CCn1cc(C(=O)O)c(=O)c2cnc(N3CCNCC3)nc21 | inactive | inactive | inactive | inactive | inactive |
| COc1ccc(C(=O)N2CCN(CC(=O)N3CCOCC3)CC2)cc1 | inactive | inactive | inactive | inactive | inactive |
| O=C1OC(CN2CCOCC2)CN1/N=C/c1ccc([N+](=O)[O-])o1 (stereo not given) | inactive | inactive | inactive | inactive | inactive |
| CN1CCN(C(c2ccccc2)c2ccccc2)CC1 | inactive | inactive | inactive | inactive | inactive |
| OC(CN1CCC(Cc2ccc(F)cc2)CC1)c1ccc(Cl)cc1 (stereo not given) | inactive | inactive | inactive | 0.0849 µM (active) | inactive |
| CC(COCCO)OCCO (stereo not given) | inactive | inactive | inactive | inactive | inactive |
| CCCCCCCCCc1ccc(OCCOCCO)cc1 | 16.7 µM (active) | 10.6 µM (active) | inactive | 8.17 µM (active) | 8.39 µM (active) |
| Nc1ccc(N)c2c1C(=O)c1ccccc1C2=O | 22.4 µM (active) | 12.6 µM (active) | 0.399 µM (active) | inactive | 5.64 µM (active) |
| CC1(c2ccccc2)OC(C(=O)O)=CC1=O (stereo not given) | inactive | inactive | inactive | inactive | inactive |
| Cc1ccc(N=Nc2c(O)c(C(=O)O)cc3ccccc23)c(S(=O)(=O)O)c1 | inactive | 34.5 µM (active) | inactive | inactive | inactive |
| O=C(OCCc1ccccc1)c1ccccc1 | 12.6 µM (active) | 31.7 µM (active) | 20 µM (active) | inactive | inactive |
